Laboratory results taken from publication PMC7862700, “An all-to-all approach to the identification of sequence-specific readers for epigenetic DNA modifications on cytosine”.

Key:
Test in all cases: DAPPL (digital affinity profiling via proximity ligation, sequencing); 10 mM Tris-HCl pH 7.5, 50 mM NaCl, 1 mM DTT, 4% glycerol, room temperature, 30 min; GST-TFs on glutathione beads, 16-mer random dsDNA library, 0.1% formaldehyde crosslink after washing; high values mean tight binding
FEV = biological target: T1, FEV (Homo sapiens, UniProt Q99581 1-238); conditions: protein: recombinant; tags: N-terminal GST; dsDNA, one strand shown
T1 sequence: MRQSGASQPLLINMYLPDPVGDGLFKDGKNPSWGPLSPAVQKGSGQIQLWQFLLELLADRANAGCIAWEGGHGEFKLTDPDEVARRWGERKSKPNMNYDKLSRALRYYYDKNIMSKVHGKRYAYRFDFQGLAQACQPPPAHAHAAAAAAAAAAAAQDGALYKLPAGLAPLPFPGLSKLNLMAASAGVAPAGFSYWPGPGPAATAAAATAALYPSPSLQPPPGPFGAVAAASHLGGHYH
How it was run: (§1)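 Pools of DNA-barcoded human transcription factors, expressed in yeast as GST fusions on glutathione beads and combined with a tag-only sample, were incubated with 200 nmole of a 16-mer random double-stranded DNA library. Incubation took 30 min at room temperature in Tris/NaCl/DTT/glycerol buffer and was followed by washing, 0.1% formaldehyde crosslinking, proximity ligation (BsaI/T4 ligase, 1 h, 37 °C), PCR amplification and sequencing on an Illumina NextSeq500. Binding signal is the ratio of a hexamer's read frequency for a factor to its frequency for the tag-only sample.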

ETV5 = ETV5 (Homo sapiens, UniProt P41161 1-510); conditions: protein: recombinant; tags: N-terminal GST; dsDNA, one strand shown
How it was run: as §1

HSF1 = HSF1 (Homo sapiens, UniProt Q00613 1-529); conditions: protein: recombinant; tags: N-terminal GST; chain copies: 3; dsDNA, one strand shown
How it was run: as §1

SPIC = biological target: T2, SPIC (Homo sapiens, UniProt Q8N5J4 1-248); conditions: protein: recombinant; tags: N-terminal GST; dsDNA, one strand shown
T2 sequence: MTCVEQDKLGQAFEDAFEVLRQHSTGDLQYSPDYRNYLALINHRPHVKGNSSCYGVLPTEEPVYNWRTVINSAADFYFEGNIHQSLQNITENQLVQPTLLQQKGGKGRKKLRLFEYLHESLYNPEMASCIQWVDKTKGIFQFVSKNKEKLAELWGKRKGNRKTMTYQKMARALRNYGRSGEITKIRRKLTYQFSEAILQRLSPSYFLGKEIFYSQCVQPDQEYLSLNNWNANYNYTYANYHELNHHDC
How it was run: as §1

ELF4 = ELF4 (Homo sapiens, UniProt Q99607 1-663); conditions: protein: recombinant; tags: N-terminal GST; dsDNA, one strand shown
How it was run: as §1

ELK4 = biological target: T3, ELK4 (Homo sapiens, UniProt P28324-2 1-405); conditions: protein: recombinant; tags: N-terminal GST; dsDNA, one strand shown
T3 sequence: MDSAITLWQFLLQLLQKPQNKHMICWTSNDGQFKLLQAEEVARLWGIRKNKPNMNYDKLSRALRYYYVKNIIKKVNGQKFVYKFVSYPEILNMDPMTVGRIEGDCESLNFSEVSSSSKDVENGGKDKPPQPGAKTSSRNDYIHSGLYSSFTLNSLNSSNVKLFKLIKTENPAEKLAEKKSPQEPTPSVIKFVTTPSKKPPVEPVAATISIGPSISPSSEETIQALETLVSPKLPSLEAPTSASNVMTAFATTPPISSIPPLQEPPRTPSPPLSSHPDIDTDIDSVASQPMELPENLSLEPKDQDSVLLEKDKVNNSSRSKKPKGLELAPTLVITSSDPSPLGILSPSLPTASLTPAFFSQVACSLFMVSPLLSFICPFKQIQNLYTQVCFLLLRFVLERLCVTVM
How it was run: as §1

ETV2 = biological target: T4, ETV2 (Homo sapiens, UniProt O00321 1-342); conditions: protein: recombinant; tags: N-terminal GST; dsDNA, one strand shown
T4 sequence: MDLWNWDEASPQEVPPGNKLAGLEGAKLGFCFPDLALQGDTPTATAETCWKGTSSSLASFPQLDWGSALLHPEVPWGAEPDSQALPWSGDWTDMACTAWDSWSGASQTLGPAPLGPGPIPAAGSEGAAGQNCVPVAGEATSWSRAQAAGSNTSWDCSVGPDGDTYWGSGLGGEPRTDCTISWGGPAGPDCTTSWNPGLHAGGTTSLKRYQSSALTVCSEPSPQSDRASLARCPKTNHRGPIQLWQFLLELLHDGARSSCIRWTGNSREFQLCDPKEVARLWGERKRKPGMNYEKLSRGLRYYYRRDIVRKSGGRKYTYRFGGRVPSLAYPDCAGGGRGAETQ
How it was run: as §1

ELF3 = biological target: T5, ELF3 (Homo sapiens, UniProt P78545 1-371); conditions: protein: recombinant; tags: N-terminal GST; dsDNA, one strand shown
T5 sequence: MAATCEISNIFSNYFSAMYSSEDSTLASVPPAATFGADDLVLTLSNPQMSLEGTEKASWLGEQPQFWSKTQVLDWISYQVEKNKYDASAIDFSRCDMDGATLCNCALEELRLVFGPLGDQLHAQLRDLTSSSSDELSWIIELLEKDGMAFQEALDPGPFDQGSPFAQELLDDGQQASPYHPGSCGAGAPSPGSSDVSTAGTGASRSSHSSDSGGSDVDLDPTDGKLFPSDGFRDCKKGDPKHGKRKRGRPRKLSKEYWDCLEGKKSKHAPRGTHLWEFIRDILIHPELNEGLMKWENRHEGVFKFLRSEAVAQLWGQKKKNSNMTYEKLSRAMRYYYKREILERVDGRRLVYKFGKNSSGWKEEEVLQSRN
How it was run: as §1

CRX = CRX (Homo sapiens, UniProt O43186 1-299); conditions: protein: recombinant; tags: N-terminal GST; dsDNA, one strand shown
How it was run: as §1

ETV1 = ETV1 (Homo sapiens, UniProt P50549 1-477); conditions: protein: recombinant; tags: N-terminal GST; dsDNA, one strand shown
How it was run: as §1

ERF = biological target: T6, ERF (Homo sapiens, UniProt P50548 1-548); conditions: protein: recombinant; tags: N-terminal GST; dsDNA, one strand shown
T6 sequence: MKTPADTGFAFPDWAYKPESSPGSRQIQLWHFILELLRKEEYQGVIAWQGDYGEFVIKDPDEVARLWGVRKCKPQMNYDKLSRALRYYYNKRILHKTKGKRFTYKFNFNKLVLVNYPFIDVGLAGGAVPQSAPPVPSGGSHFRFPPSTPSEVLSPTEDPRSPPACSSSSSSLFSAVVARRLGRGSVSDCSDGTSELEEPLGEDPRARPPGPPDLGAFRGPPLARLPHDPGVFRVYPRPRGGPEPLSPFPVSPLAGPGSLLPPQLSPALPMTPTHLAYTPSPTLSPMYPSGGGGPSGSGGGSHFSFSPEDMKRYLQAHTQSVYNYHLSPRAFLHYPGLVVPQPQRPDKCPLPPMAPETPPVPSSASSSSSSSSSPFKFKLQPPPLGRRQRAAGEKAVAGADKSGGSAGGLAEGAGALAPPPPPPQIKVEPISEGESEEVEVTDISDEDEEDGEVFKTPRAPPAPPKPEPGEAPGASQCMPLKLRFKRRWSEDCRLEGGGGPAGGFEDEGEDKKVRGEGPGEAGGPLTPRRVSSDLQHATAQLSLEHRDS
How it was run: as §1

ETV3L = biological target: T7, ETV3L (Homo sapiens, UniProt Q6ZN32 1-361); conditions: protein: recombinant; tags: N-terminal GST; dsDNA, one strand shown
T7 sequence: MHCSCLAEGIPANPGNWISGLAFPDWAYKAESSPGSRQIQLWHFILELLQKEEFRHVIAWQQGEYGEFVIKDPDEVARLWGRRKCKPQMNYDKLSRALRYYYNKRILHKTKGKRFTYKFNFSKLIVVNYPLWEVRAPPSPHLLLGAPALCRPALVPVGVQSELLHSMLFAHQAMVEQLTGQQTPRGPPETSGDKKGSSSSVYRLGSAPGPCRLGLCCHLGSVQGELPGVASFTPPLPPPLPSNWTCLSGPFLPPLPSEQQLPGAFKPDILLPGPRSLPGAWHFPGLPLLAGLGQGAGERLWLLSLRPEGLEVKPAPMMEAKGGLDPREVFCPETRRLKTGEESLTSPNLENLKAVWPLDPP
How it was run: as §1

ETS2 = biological target: T8, ETS2 (Homo sapiens, UniProt P15036 1-469); conditions: protein: recombinant; tags: N-terminal GST; dsDNA, one strand shown
T8 sequence: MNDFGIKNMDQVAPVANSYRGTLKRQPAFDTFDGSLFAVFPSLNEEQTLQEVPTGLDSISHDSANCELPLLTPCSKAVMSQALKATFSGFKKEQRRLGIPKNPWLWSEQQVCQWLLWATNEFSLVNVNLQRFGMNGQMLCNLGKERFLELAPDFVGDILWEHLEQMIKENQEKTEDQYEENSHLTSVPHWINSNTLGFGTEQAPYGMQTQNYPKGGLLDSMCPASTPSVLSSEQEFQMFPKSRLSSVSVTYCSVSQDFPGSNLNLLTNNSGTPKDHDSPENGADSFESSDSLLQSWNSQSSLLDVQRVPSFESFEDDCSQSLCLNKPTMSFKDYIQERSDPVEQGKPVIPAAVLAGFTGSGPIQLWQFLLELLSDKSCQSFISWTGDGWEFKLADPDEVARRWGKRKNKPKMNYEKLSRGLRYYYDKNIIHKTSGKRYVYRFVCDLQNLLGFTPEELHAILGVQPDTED
How it was run: as §1

SPDEF = biological target: T9, SPDEF (Homo sapiens, UniProt O95238 1-335); conditions: protein: recombinant; tags: N-terminal GST; dsDNA, one strand shown
T9 sequence: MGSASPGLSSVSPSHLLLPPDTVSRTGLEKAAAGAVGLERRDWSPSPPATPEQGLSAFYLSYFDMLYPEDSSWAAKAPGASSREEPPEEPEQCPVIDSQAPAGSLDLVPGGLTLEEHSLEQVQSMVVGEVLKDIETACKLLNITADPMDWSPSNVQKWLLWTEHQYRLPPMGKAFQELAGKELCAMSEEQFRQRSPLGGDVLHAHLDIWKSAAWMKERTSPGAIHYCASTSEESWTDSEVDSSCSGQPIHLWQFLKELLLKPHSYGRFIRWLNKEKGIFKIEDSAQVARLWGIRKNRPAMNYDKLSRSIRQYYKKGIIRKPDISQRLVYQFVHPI
How it was run: as §1

ETV7 = biological target: T10, ETV7 (Homo sapiens, UniProt Q9Y603 1-341); conditions: protein: recombinant; tags: N-terminal GST; dsDNA, one strand shown
T10 sequence: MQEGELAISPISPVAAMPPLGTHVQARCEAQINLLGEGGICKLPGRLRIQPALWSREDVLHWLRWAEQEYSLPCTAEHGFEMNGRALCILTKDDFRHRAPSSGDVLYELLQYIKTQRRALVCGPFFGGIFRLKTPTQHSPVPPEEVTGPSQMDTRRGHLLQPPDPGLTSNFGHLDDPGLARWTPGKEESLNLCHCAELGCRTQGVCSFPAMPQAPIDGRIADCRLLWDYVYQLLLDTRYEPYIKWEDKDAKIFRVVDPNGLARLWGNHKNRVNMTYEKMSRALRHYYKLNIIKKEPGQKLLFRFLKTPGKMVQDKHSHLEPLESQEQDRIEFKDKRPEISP
How it was run: as §1

ELF5 = biological target: T11, ELF5 (Homo sapiens, UniProt Q9UKW6-2 1-255); conditions: protein: recombinant; tags: N-terminal GST; dsDNA, one strand shown
T11 sequence: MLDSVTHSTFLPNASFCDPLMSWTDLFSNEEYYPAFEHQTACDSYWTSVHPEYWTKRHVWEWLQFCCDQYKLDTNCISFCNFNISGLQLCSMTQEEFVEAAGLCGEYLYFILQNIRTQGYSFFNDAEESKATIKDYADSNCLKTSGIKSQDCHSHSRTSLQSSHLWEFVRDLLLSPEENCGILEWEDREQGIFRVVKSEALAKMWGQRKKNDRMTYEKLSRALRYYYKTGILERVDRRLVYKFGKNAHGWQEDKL
How it was run: as §1

ETV3 = biological target: T12, ETV3 (Homo sapiens, UniProt P41162-2 1-143); conditions: protein: recombinant; tags: N-terminal GST; dsDNA, one strand shown
T12 sequence: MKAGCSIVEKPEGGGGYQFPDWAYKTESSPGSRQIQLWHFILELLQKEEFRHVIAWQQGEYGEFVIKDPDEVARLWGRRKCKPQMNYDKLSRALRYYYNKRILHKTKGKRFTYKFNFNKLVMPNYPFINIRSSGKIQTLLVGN
How it was run: as §1

ETV6 = ETV6 (Homo sapiens, UniProt P41212 1-452); conditions: protein: recombinant; tags: N-terminal GST; dsDNA, one strand shown
How it was run: as §1

Chain of ELF4 (Q99607 whole entry): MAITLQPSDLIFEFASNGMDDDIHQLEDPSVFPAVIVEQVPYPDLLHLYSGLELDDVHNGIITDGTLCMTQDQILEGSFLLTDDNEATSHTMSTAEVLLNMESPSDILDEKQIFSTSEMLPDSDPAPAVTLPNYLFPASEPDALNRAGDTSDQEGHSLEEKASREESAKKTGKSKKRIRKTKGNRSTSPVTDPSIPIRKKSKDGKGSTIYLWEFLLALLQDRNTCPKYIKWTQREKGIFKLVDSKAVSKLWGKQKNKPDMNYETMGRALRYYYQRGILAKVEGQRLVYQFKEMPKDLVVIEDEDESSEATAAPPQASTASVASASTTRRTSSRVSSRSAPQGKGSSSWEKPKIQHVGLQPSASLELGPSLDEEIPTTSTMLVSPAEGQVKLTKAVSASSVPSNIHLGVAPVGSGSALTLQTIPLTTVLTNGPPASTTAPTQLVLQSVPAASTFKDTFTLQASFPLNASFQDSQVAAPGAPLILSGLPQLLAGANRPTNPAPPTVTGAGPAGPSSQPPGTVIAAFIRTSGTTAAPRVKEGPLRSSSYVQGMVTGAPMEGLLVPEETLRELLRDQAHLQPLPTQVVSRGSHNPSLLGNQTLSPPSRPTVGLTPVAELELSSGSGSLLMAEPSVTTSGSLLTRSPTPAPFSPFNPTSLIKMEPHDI
Chain of CRX (O43186 whole entry): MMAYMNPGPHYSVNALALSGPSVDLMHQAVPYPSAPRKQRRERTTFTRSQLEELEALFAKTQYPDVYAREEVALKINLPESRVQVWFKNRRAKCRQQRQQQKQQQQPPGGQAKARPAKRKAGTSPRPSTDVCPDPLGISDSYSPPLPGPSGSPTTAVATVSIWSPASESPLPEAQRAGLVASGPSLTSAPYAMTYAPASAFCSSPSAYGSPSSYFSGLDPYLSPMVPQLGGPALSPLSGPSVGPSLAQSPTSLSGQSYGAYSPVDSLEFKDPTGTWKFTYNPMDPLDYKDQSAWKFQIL
Chain of HSF1 (Q00613 whole entry): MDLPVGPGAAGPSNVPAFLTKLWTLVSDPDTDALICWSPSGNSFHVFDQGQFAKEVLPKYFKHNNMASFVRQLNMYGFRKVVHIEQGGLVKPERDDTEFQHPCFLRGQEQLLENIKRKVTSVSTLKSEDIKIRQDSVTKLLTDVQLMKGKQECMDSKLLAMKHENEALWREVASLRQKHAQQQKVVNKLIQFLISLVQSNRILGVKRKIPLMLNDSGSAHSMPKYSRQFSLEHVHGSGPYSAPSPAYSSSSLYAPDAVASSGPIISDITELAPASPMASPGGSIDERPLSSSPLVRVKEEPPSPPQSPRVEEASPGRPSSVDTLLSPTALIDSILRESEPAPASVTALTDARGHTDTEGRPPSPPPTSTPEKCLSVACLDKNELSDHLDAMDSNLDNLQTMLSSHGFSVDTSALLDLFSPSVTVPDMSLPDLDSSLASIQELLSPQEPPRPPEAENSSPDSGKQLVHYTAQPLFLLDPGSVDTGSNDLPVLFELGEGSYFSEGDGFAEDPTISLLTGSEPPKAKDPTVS
Chain of ETV6 (P41212 whole entry): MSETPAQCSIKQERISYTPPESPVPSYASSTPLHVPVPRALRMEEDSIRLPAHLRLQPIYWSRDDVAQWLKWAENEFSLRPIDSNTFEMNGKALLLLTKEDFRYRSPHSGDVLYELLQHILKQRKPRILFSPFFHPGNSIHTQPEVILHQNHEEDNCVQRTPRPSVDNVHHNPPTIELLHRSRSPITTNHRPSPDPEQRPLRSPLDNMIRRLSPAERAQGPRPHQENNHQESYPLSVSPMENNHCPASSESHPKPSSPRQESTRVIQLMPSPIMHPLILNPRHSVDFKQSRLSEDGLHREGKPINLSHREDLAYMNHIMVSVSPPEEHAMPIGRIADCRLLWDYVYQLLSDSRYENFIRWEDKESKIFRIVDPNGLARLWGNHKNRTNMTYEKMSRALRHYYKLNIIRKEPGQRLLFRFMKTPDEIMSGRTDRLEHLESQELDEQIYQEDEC
Chain of ETV1 (P50549 whole entry): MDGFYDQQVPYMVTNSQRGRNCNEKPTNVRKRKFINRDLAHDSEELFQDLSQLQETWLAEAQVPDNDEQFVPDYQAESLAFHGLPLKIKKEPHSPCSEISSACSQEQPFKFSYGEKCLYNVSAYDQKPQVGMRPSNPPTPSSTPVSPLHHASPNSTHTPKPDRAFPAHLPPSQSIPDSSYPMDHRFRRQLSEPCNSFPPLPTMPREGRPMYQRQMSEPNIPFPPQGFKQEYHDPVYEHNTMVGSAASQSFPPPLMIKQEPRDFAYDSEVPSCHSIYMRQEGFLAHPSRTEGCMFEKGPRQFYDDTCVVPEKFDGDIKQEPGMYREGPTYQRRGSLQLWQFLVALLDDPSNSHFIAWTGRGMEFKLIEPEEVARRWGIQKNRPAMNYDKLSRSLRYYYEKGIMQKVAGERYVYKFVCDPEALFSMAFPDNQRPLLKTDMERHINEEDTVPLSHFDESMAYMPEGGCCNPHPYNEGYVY
Chain of ETV5 (P41161 whole entry): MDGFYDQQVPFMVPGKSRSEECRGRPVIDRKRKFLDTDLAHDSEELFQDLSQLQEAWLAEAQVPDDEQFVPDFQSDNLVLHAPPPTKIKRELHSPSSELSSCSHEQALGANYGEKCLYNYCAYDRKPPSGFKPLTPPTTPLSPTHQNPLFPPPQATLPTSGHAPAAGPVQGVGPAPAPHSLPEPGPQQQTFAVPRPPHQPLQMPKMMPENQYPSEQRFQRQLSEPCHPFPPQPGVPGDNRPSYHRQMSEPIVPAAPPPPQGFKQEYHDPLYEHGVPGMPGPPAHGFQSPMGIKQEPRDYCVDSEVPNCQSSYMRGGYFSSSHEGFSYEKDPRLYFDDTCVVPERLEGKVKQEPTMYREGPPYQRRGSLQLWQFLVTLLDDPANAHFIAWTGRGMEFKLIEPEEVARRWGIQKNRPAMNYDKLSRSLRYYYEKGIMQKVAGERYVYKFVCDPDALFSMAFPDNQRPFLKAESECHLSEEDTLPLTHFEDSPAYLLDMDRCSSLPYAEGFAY

TTTACC
binding signal (FEV): 1.32 fold enrichment (6-mer frequency, TF over GST control)
binding signal (ETV5): 1.29 fold enrichment (6-mer frequency, TF over GST control)
binding signal (HSF1): 1.25 fold enrichment (6-mer frequency, TF over GST control)
binding signal (SPIC): 1.17 fold enrichment (6-mer frequency, TF over GST control)
binding signal (ELF4): 1.24 fold enrichment (6-mer frequency, TF over GST control)
binding signal (ELK4): 1.41 fold enrichment (6-mer frequency, TF over GST control)
binding signal (ETV2): 1.3 fold enrichment (6-mer frequency, TF over GST control)
binding signal (ELF3): 1.2 fold enrichment (6-mer frequency, TF over GST control)
binding signal (CRX): 1.48 fold enrichment (6-mer frequency, TF over GST control)
binding signal (ETV1): 1.16 fold enrichment (6-mer frequency, TF over GST control)
binding signal (ERF): 1.21 fold enrichment (6-mer frequency, TF over GST control)
binding signal (ETV3L): 1.1 fold enrichment (6-mer frequency, TF over GST control)
binding signal (ETS2): 1.28 fold enrichment (6-mer frequency, TF over GST control)
binding signal (SPDEF): 1.26 fold enrichment (6-mer frequency, TF over GST control)
binding signal (ETV7): 1.45 fold enrichment (6-mer frequency, TF over GST control)
binding signal (ELF5): 1.2 fold enrichment (6-mer frequency, TF over GST control)
binding signal (ETV3): 1.36 fold enrichment (6-mer frequency, TF over GST control)
binding signal (ETV6): 1.26 fold enrichment (6-mer frequency, TF over GST control)
